Where a name gives a salt, the structure may show the parent alone. A number with no mark means an inactive call.
test system: NCI-H1688; experiment: inhibition of cell viability relative to untreated control (fraction); higher = stronger growth inhibition, active = 0.5 or more; details: 30 µM; 24 h
Procedure: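 Natural product library (TargetMol, 640 compounds) screened on NCI-H1688 SCLC cells at 30 µM for 24 h; viability by CCK-8 absorbance at 450 nm, normalised to untreated control and expressed as inhibition rate (fraction). Compounds with >50% reduction in viability were selected as hits.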

Structure (SMILES) | inhibition of cell viability
c1ccc2c(Cc3c[nH]c4ccccc34)c[nH]c2c1 [3,3'-Diindolylmethane] | 0.12
C=C1C(=O)O[C@@H]2/C=C(\C)CC/C=C(\C)CC[C@@H]12 [Costunolide] | 0.333
C=C(NC(=O)C(=C)NC(=O)c1csc(C2=N[C@@H]3c4csc(n4)[C@H]4NC(=O)c5csc(n5)[C@H]([C@](C)(O)[C@@H](C)O)NC(=O)[C@H]5CSC(=N5)/C(=C/C)NC(=O)[C@H]([C@@H](C)O)NC(=O)c5csc(n5)[C@]3(CC2)NC(=O)[C@H](C)NC(=O)C(=C)NC(=O)[C@H](C)NC(=O)[C@H]([C@@H](C)CC)N[C@@H]2C=Cc3c([C@H](C)O)cc(nc3[C@H]2O)C(=O)O[C@@H]4C)n1)C(N)=O [Thiostrepton] | 0.943 (active)
N[C@@H](Cc1c[nH]c2ccc(O)cc12)C(=O)O [5-hydroxytryptophan (5-HTP)] | -0.0946
O=c1ccc2cc3ccoc3cc2o1 [Psoralen] | -0.0315
COc1cc([C@@H]2c3cc4c(cc3[C@@H](O[C@@H]3O[C@@H]5CO[C@@H](C)O[C@H]5[C@H](O)[C@H]3O)[C@H]3COC(=O)[C@H]23)OCO4)cc(OC)c1O [Etoposide] | 0.664 (active)
O=C1c2cccc(O)c2C(=O)c2c(O)cccc21 [Antrapurol] | 0.783 (active)
O=C(/C=C/c1ccc(O)c(O)c1)O[C@H](Cc1ccc(O)c(O)c1)C(=O)O [Rosmarinic acid] | 0.0726
CC(C)c1cc(C(C)C)c(CC(=O)NS(=O)(=O)Oc2c(C(C)C)cccc2C(C)C)c(C(C)C)c1 [Avasimibe] | 0.757 (active)
N[C@@H]1CONC1=O [D-Cycloserine] | 0.0589
C#C[C@]1(O)CC[C@H]2[C@@H]3CCc4cc(O)ccc4[C@H]3CC[C@@]21C [Ethynyl estradiol] | 0.639 (active)
CCCCCCCCCCCCCCCCCCCCCCCCCCCCCCO | 0.22
C[C@@]12C[C@@]3(O)O[C@@H](O1)[C@]1(COC(=O)c4ccccc4)[C@H]3C[C@@]12O[C@@H]1O[C@H](CO)[C@@H](O)[C@H](O)[C@H]1O [Paeoniflorin] | 0.068
C=C[C@H]1CN2CC[C@H]1C[C@H]2[C@H](O)c1ccnc2ccc(OC)cc12 [Quinine] | 0.162
C[C@H]1[C@H](OC(=O)CCC(=O)O)O[C@@H]2O[C@@]3(C)CC[C@H]4[C@H](C)CC[C@@H]1[C@@]24OO3 [Artesunate] | 0.726 (active)
COc1ccc(-c2cc(=O)c3c(OC)c(OC)c(OC)c(OC)c3o2)cc1OC [Nobiletin] | 0.293
CC(=O)O[C@@]12CO[C@@H]1C[C@H](O)[C@@]1(C)C(=O)[C@H](O)C3=C(C)[C@@H](OC(=O)[C@H](O)[C@@H](NC(=O)OC(C)(C)C)c4ccccc4)C[C@@](O)([C@@H](OC(=O)c4ccccc4)[C@H]21)C3(C)C [Docetaxel trihydrate] | 0.635 (active)
CCCCCC=CCC=CCCCCCCCC(=O)OC(COC(=O)CCCCCCCCCCCCCCC)COP(=O)([O-])OCC[N+](C)(C)C [L-α-Phosphatidylcholine] | 0.136
COC(=O)/C=C/c1ccc(O)cc1 [Methyl 4-hydroxycinnamate] | -0.109
Cc1ncc(CO)c(CO)c1O [Pyridoxine hydrochloride] | 0.171

Structure (SMILES) | inhibition of cell viability
OC[C@H]1O[C@@H](Oc2cc(O)cc(/C=C/c3ccc(O)cc3)c2)[C@H](O)[C@@H](O)[C@@H]1O [Piceid] | 0.175
Oc1cc2c(cc1O)[C@@H]1c3ccc(O)c(O)c3OC[C@]1(O)C2 [Hematoxylin] | 0.0369
C[C@]12CC[C@@H]3c4ccc(O)cc4CC[C@H]3[C@@H]1C[C@@H](O)[C@@H]2O [Estriol] | 0.0233
Oc1cc(O)cc(/C=C/c2ccc(O)c(O)c2)c1 [Piceatannol] | 0.164
COc1cc2c(cc1OC)[C@@H]1Cc3ccc(OC)c(OC)c3CN1CC2 [Tetrahydropalmatine] | 0.242
COc1ccc(/C=C\c2cc(OC)c(OC)c(OC)c2)cc1O [Combretastatin A4] | 0.823 (active)
CCOC(=O)/C=C/c1ccc(O)c(OC)c1 [Ethyl ferulate] | -0.0133
N[C@@H](Cc1cc(I)c(Oc2ccc(O)c(I)c2)c(I)c1)C(=O)O [Lyothyronine] | 0.0198
O=C(O)CCc1ccc(O)cc1 [Phloretic acid] | 0.081
COc1ccc(-c2cc(=O)c3c(O)cc(O[C@@H]4O[C@H](CO[C@@H]5O[C@@H](C)[C@H](O)[C@@H](O)[C@H]5O)[C@@H](O)[C@H](O)[C@H]4O)cc3o2)cc1O [Diosmin] | -0.00104
C=CCSC[C@H](N)C(=O)O [S-allyl-L-cysteine] | -0.0574
CCc1c2c(nc3ccc(OC(=O)N4CCC(N5CCCCC5)CC4)cc13)-c1cc3c(c(=O)n1C2)COC(=O)[C@]3(O)CC [Irinotecan] | 0.684 (active)
C[C@H]1O[C@@H](O[C@H]2[C@@H](O)C[C@H](O[C@H]3[C@@H](O)C[C@H](O[C@H]4CC[C@@]5(C)[C@H](CC[C@@H]6[C@@H]5C[C@@H](O)[C@]5(C)[C@@H](C7=CC(=O)OC7)CC[C@]65O)C4)O[C@@H]3C)O[C@@H]2C)C[C@H](O)[C@@H]1O [Digoxin] | 0.995 (active)
COc1ccc2cc1Oc1ccc(cc1)C[C@H]1c3c(cc4c(c3Oc3cc5c(cc3OC)CCN(C)[C@@H]5C2)OCO4)CCN1C [Cepharanthine] | 1.01 (active)
Oc1cc(O)c2c(c1)O[C@H](c1ccc(O)c(O)c1)[C@@H](O)C2 [(+)-Catechin Hydrate] | 0.159
CC1(C)CC[C@]2(C(=O)O)CC[C@]3(C)C(=CC[C@@H]4[C@@]5(C)CC[C@H](O)C(C)(C)[C@@H]5CC[C@]43C)[C@@H]2C1 [Oleanolic Acid] | 0.0195
CO[C@H]1C[C@@H]2CC[C@@H](C)[C@@](O)(O2)C(=O)C(=O)N2CCCC[C@H]2C(=O)O[C@H]([C@H](C)C[C@@H]2CC[C@@H](O)[C@H](OC)C2)CC(=O)[C@H](C)/C=C(\C)[C@@H](O)[C@@H](OC)C(=O)[C@H](C)C[C@H](C)/C=C/C=C/C=C/1C [Rapamycin (Sirolimus)] | 0.76 (active)
C=C1C(=O)O[C@@H]2C[C@@]3(C)CCC[C@H](C)C3=C[C@H]12 [Helenine] | 0.789 (active)
O=C1/C(=C2\Nc3ccccc3C2=O)Nc2ccccc21 [Indigo] | -0.275
CC[C@H]1OC(=O)[C@H](C)[C@@H](O[C@H]2C[C@@](C)(OC)[C@@H](O)[C@H](C)O2)[C@H](C)[C@@H](O[C@@H]2O[C@H](C)C[C@H](N(C)C)[C@H]2O)[C@](C)(O)C[C@@H](C)C(=O)[C@H](C)[C@@H](O)[C@]1(C)O [Erythromycin] | 0.0155
